Calls of active or inactive are those of the source.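 Rule for the calls: active = growth inhibition above 50% at the single 2 µM test dose, taken to imply half-maximal potency below 2 µM; inactive = the rest.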
Experiment: antimalarial activity against Dd2 strain (AID 2302);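 note: 0% = DMSO untreated growth and 100% = chloroquine plus artemisinin killed control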
Conditions: P. falciparum Dd2 in RBCs, LDH growth readout, 72 h; at 2 µM; stronger effect = higher value

SMILES | growth inhibition
O=C(NCCCCN1CCN(c2ccc3c(c2)CCC3)CC1)c1ccc(NC(=O)c2ccc(Cl)cc2)cc1 | 35% (inactive)
O=C(NCc1cccnc1)C(c1cc2ccccc2o1)N1CCN(C(c2ccccc2)c2ccccc2)CC1 (centres undefined) | 81% (active)
O=C(Nc1cccc(CN2CCCN(Cc3cccnc3)CC2)c1)c1ccc(Cl)c(Cl)c1 | 19% (inactive)
Cc1cc(N2CCN(C)CC2)nc2ccc(NC(=O)c3cccc(N(C)C)c3)cc12 | 23% (inactive)
COc1ccc2nc(-c3ccc(C(=O)NCCCN4CCN(c5cc(Cl)ccc5OC)CC4)cc3OC)[nH]c2c1 | 24% (inactive)
O=C(NCCN1Cc2ccccc2C1=O)c1ccc(Oc2ccc(C(=O)NCCN3Cc4ccccc4C3=O)cc2)cc1 | 95% (active)
CN(C)Cc1cccc(-c2ccc(NC(=O)c3ccc4c(=O)n(C5CCCCC5)cnc4c3)cc2)c1 | 53% (active)
COc1ccc(Br)cc1C1Nc2ccc3ccccc3c2C2=C1C(=O)CC(c1ccccc1)C2 (centres undefined) | 96% (active)
COc1cccc(NC(=O)Nc2ccc(Nc3nc(C)cc(N4CCCC4)n3)cc2)c1 | 100% (active)
c1ccc(CN2CCC(NCc3ccc(-c4cccc(CNC5CCCC5)c4)cc3)CC2)cc1 | 100% (active)
Clc1cccc(Cl)c1CCNCC1CCN(CC2CCCCC2)CC1 | 94% (active)
Cc1c(Br)cc2[nH]c(-c3ccc(C(=O)NC4CCN(Cc5ccccc5)CC4)cc3)nc2c1C | 98% (active)
CC(C)(C)c1ccc(NC(=O)N[C@@H]2CCN(c3ccnc4ccccc34)C2)cc1 | 96% (active)
C=Cc1sc(CNCCCNc2cc(=O)c3ccccc3[nH]2)c(C)c1Br | 35% (inactive)

— PubChem BioAssay
